Here are results for 40 compounds from PubChem BioAssay (NCATS).

Results filed as inconclusive are left out. Entries that show only a call come without a potency. Calls of active or inactive are those of the source. Calls come from the whole dose curve; as a rule, active = well fitted cell-killing curve with a large enough effect; inconclusive = small, poorly fitted or top-dose-only effect; inactive = flat fitted curve, though single readings scatter.
Potency is the fitted concentration of half-maximal effect.

The experiment can be described thus: Cell Viability - LYMP2-010 (AID 981). Note: nearly all actives have a fitted effect of over 55% in size. The settings on record: LYMP2-010 lymphoblastoid cell viability, qHTS; series mostly up to 92.2 µM. An excerpt:
NIH Chemical Genomics Center [NCGC]
NIH Molecular Libraries Screening Centers Network [MLSCN]
National Institutes of Environmental Health Sciences [NIEHS]
National Toxicology Program [NTP]
We have developed a 1536-well cell-based assay for quantitative high throughput screening (qHTS) against a number of cell lines to determine in vitro cytotoxicity of small molecules. This particular assay uses a human lymphoblastoid cell line (LYMP2-010) purchased from Coriell Institute for Medical Research.
NCGC Assay Protocol Summary:
The CellTiter-Glo luminescent cell viability assay (Promega) is a homogeneous method to measure the number of viable cells in culture. The end point readout of this assay is based on quantitation of intracellular ATP, an indicator of metabolic activity, using the luciferase reaction. Luciferase catalyzes the oxidation of beetle Luciferin to oxyluciferin and light in the presence of ATP. The luminescent signal is proportional to amount of ATP present.
Using the CellTiter-Glo luminescent cell viability assay, the amount of cellular ATP was measured in the lymphoblastoid cell line with complete culture medium following compound treatment for 24 hours. The assay was performed in opaque white Kalypsys 1536-well plates. In the screen, tetraoctylammonium bromide was used as positive control. Library compounds were measured for their ability to cause acute toxicity in the cell line, as reflected by a decrease in intracellular ATP levels, in a concentration-dependent manner. […] AC50 values were determined from concentration-response data modeled with the standard Hill equation.
qHTS protocol for CellTiter Glo lymphoblastoid cellular assay
[Step] [Parameter] [Value] [Description]
1. Reagent; 5 uL; 2500 lymphoblastoid cells/well
2. Time; 5 hr; 37 C incubation
4. Controls; 23 nL; Tetraoctylammonium bromide 6.4pM to 92 uM
5. Time; 24 hr; 37 C incubation
6. Reagent; 5 uL; CellTiter Glo reagent
7. Time; 30 min; Room Temperature
8. Detection; Luminescence; Viewlux plate reader
Keywords: cell viability, cytotoxicity, lymphoblastoid cell line, luminescence, NTPHTS, NTPHTS_NCGC, NIEHS, DSSTox, MLSMR, MLSCN, NIH Roadmap, qHTS, NCGC
Consider `[O-][Br+2]([O-])O`, for which the Potency entry is “inactive”.
Then `OCC(Br)CBr` (stereo not given), with “inactive”; and `Cc1cccc(C#N)c1`, with “inactive”.
Then `CCNc1nc(Cl)nc(NC(C)C)n1`, with “inactive”; and `ClC(Cl)=C(Cl)Cl`, with “inactive”.
Regarding `CC(O)CCl` (stereo not given), the Potency result was “inactive”.
Next, `Oc1ccc(Cl)cc1Cl`: “inactive”.
Then `c1nc[nH]n1`, with “inactive”; and `CCC[CH2][Sn]([Cl])([Cl])[Cl]`, with “inactive”.
Consider `C=C(Cl)Cl`, for which the Potency result is “inactive”.
Then `Nc1ccc(Br)cc1`, with “inactive”; and `Cc1ccc([N+](=O)[O-])cc1C`, with “inactive”; and `C=CCc1ccc(OC)cc1`, with “inactive”.
Then `C=C(C)C#N`, with “inactive”.
Then `S=C=Nc1cccc2ccccc12`, with “inactive”; and `ClC(Cl)(Cl)c1ccccc1`, with “inactive”; and `Clc1nc(Cl)nc(Nc2ccccc2Cl)n1`, with “inactive”.
On to `CCOc1ccc(N)cc1`, for which the Potency result is “inactive”.
Take `CCOP(=S)(OCC)SCSC(C)(C)C`: the Potency result was “inactive”.
Then `Brc1ccc(Oc2cc(Br)c(Br)cc2Br)c(Br)c1`, with “inactive”; and `CCCCOCCOP(=O)(OCCOCCCC)OCCOCCCC`, with “inactive”.
Take `CCc1cccc(CC)c1N(COC)C(=O)CCl`: the Potency was 50.1 µM (active).
Turning to `CCCOC(=O)c1ccccc1C(=O)OCCC`, the Potency result was “inactive”.
As for `CCOCN(C(=O)CCl)c1c(C)cccc1CC`, the Potency was 50.1 µM (active).
Consider `COC1=CC(=O)O[C@@H](/C=C/c2ccc3c(c2)OCO3)C1`, for which the Potency result was “inactive”.
Next, `CCCC(=O)Cl`: “inactive”; `CCSC(=O)Cl`: “inactive”; `CCN(CC)c1ccccc1`: “inactive”.
As to `Cc1cccc([N+](=O)[O-])c1`, the Potency result was “inactive”.
Turning to `C=C(C)C(=O)OCC1CO1` (stereo not given), the Potency entry is “inactive”.
In the case of `Nc1c(Cl)c(Cl)nc(C(=O)O)c1Cl`, the Potency entry is “inactive”.
Then `c1ccc(OP(Oc2ccccc2)Oc2ccccc2)cc1`, with “inactive”; and `Nc1ccccc1Cl`, with “inactive”; and `Clc1cc(Cl)c(-c2cc(Cl)c(Cl)cc2Cl)cc1Cl`, with “inactive”.
`CC(C)(C)OOC(C)(C)C`: the Potency result is “inactive”.
As for `c1ccc2c(c1)CCCC2`, the Potency result was “inactive”.
Take `Brc1ccccc1`: the Potency entry is “inactive”.
On to `C/C=C/c1ccc2c(c1)OCO2`, for which the Potency result is “inactive”.
Next, `CC(=O)[O-].CC(=O)[O-].O.O.O.[Pb+2]`: “inactive”; `C=CCOC(=O)c1ccccc1N`: “inactive”.
